NPC1 prom act – qHTS Assay for NPC1 Promoter Activators; Huh7 NPC1 promoter luciferase reporter, 24 h; Potency, µM (top dose mostly 9.22 µM), for inactives: at the top dose activation, usual class: activators; hit rate 2.4% among 320,000; AID 485313, 2010; also: % of control where 0% means no effect; nearly all actives have a fitted effect of over 60% in size
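In 1536-well qHTS, Huh7 cells harboring an NPC1 promoter–luciferase construct received compound for 24 h; activation was quantified by luminescence following luciferase reagent addition.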
ELG1 genotoxic – qHTS screen for small molecules that induce genotoxicity in human embryonic kidney (HEK293T) cells expressing luciferase-tagged ELG1; HEK293T ELG1-luciferase reporter, luminescence, 16 h; Potency, µM (highest dose often 46 µM), for the others: at the top dose activity change, positive = activation, most hits filed as activators; hit rate 1.3% among 330,000; AID 504466, 2011; also: % of control where 0% means no effect; nearly all actives have a fitted effect of over 60% in size
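Quantitative HTS format in 1536-well plates. HEK293T ELG1-luciferase reporter cells receive test compound and are incubated 16 hr at 37 °C, 5% CO2; ONE-Glo added, 30 min room temperature, then luminescence read.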
FLuc modulator – qHTS profiling assay for firefly luciferase inhibitor/activator using purifed enzyme and Km concentrations of substrates (counterscreen for miR-21 project). purified FLuc, Km substrates, luminescence inhibition. hit rate 6.9% among 360,000. Luciferin 4-monooxygenase (Photinus pyralis), P08659. AID 588342, 2011. Potency, µM (top dose mostly 57.5 µM), for inactives: at the top dose activity change, negative = inhibition, actives largely listed as inhibitors;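 also: plate controls were vehicle for no effect and reference inhibitor for full effect; nearly all actives have a fitted effect of over 55% in size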
Target sequence (P08659 whole entry, looked up): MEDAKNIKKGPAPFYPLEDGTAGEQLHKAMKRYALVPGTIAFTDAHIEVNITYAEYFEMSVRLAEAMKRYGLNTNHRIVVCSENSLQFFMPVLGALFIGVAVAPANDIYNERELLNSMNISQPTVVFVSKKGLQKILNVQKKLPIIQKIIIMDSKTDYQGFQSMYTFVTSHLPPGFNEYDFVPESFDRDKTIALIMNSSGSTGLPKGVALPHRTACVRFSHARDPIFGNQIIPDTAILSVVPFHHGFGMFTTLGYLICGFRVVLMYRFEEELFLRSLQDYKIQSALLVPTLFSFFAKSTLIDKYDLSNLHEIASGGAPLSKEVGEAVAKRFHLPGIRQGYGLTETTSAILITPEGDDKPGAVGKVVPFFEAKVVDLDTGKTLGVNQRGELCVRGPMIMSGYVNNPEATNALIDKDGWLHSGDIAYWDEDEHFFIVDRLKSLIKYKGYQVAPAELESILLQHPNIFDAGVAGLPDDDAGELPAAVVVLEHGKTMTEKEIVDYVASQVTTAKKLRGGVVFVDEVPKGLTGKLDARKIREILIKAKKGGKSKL
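Purified P. pyralis luciferase, 10 nM final, with Km-level 10 uM D-luciferin and 10 uM ATP in 50 mM Tris acetate pH 7.5, 10 mM Mg acetate, 0.01% Tween-20, 0.05% BSA; 6-point qHTS titration about 60 µM downward; luminescence read.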
Luc counter – Counterscreen for Luciferase (Kinase-Glo TM) Inhibition. Kinase-Glo luciferase, ATP luminescence, 8 min. Potency, µM (titrated, usually from 38.3 µM), for the others: at the top dose activity change, negative = inhibition, actives largely listed as inhibitors. Luciferin 4-monooxygenase (Photuris pensylvanica), Q27757. AID 1379, 2008. hit rate 0.28% among 200,000; also: % is scaled to controls: 0 for no effect and ±100 for the full control effect; nearly all actives have a fitted effect of over 60% in size
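Kinase-Glo luciferase light output from ATP and luciferin was measured with 10 uM ATP, within the enzyme's linear range. Buffer: 50 mM imidazole pH 7.2, 50 mM KCl, 7 mM MgCl2, 0.01% Tween 20, 0.05% BSA; luminescence read after 8 min at ambient temperature.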
SMN2 splice up – qHTS Assay for Enhancers of SMN2 Splice Variant Expression | HEK293 SMN2-luciferase splicing reporter, luminescence, 30-36 h | hit rate 2.8% among 210,000 | Potency, µM (highest dose often 46.1 µM), for the others: top-dose activity change, positive = activation, most hits filed as activators | AID 1458, 2008; also: % of control where 0% means no effect; nearly all actives have a fitted effect of over 55% in size
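HEK293 cells carry an SMN2 […]–luciferase reporter in which exon 7 inclusion puts luciferase in frame. Cells were plated 10-12 h before compound addition, then incubated 30-36 h at 37C. ONE-Glo luminescence was read; sodium butyrate at 4.5 mM final served as control.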
Rab9 prom act – qHTS Assay for Rab9 Promoter Activators. Huh7 Rab9 promoter-luciferase reporter, luminescence, 24 h. AID 485297, 2010. hit rate 2.8% among 320,000. Potency, µM (doses to about 9.22 µM), inactives show at the highest dose activation, negative = inhibition, most hits filed as activators; also: % of control where 0% means no effect; nearly all actives have a fitted effect of over 60% in size
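Quantitative HTS format; Huh7 Rab9-luciferase reporter cells (1500/well) receive compound 2 h post-plating, incubate 24 h at 37 °C, then get luciferase reagent for 10 min before luminescence reading.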
The depositor's hits bear a star; ? = inconclusive; . = not tested or not shown; [ ] = another dose, or the depositor's remark. Only some compounds are listed: those with a hit (about 7.5% of all), similar ones and a draw of the others. Calls follow the shape of the dose curve; as a rule, active = well fitted curve in the direction sought with a large enough effect; inconclusive = small, poorly fitted or top-dose-only effect, or another doubt; inactive = no such curve, though single readings can be large; an effect the other way counts as inactive or inconclusive. Potency is read from the fitted curve at half-maximal effect.

SMILES | NPC1 prom act | ELG1 genotoxic | FLuc modulator | Luc counter | SMN2 splice up | Rab9 prom act
CC(C)c1ccc(NC(=O)COC(=O)C2CCCCC2)cc1 | 11% | 6% | 1.2µM* | . | . | 17%
CCn1c(C(=O)NCCc2ccc(OC)c(OC)c2)cc2sc(Cl)cc21 | . | . | ? | . | -43% | .
CCOC(=O)CSC1=C(C#N)C(C)C2=C(CCCC2=O)N1 (stereo not given) | -1% | 10% | -1% | 0% | -7% | 0%
COc1ccc(CCNC[C@@H](O)c2ccc(O)cc2)cc1OC | . | . | . | -1% | 10% | .
COc1cccc(C(=O)Nc2cc(C(F)(F)F)ccc2Cl)c1 | 1% | -1% | ? | -5% | -14% | 1%
CCOc1ccccc1CNC(=O)Cn1c(-c2ccccc2)cc(C(C)=O)c1C | . | . | -12% | . | -3% | .
Cc1nn(C)c(C)c1S(=O)(=O)N(CC(=O)N1CCN(c2ccccc2)CC1)c1ccc(C(C)C)cc1 | . | . | -7% | . | -1% | .
O=C(Nc1ccc2c(c1)OCO2)c1cc(Cl)ccn1 | 1.8µM* | ? | 4.8µM* | . | . | 1.3µM*
COc1cccc(NC(=O)Nc2nccc(C)n2)c1 | 1.3µM* | ? | 1.2µM* | . | . | 0.56µM*
COC(=O)c1ccc(C2=NOC(C)(c3sc(-c4ccccc4)nc3C)C2)cc1 (stereo not given) | 2% | 4% | ? | . | . | 0%
O=C(CN1C(=O)COc2ccccc21)NCCCN1CCOCC1 | 0% | 1% | 4% | . | . | 1%
S=C(Nc1ccc(-c2nc3ccccc3[nH]2)cc1)Nc1cccnc1 | ? | ? | 13µM* | . | . | 1.4µM*
O=C(NC1CC1)c1cc2cc3ccccc3nc2s1 | 2.2µM* | ? | 11µM* | . | . | 3.5µM*
CC(C)(C)N1CCC1CN (stereo not given) | -1% | 0% | -1% | . | . | -2%
CCN(CC)S(=O)(=O)c1nnc(NC(=O)c2ccco2)s1 | 8% | 2% | 27µM* | . | . | 8%
O=C(/C=C/c1ccccc1[N+](=O)[O-])N1CCCCC1 | 1% | 6% | -10% | -1% | 12% | 29%
Cc1ccn2c(=O)nc(SCC(=O)NCCc3ccccc3)nc2c1 | -2% | 2% | -3% | . | . | -5%
CC(C)C(=O)NCC(c1ccc2c(c1)OCO2)N1CCN(c2ccccc2F)CC1 (stereo not given) | . | . | -8% | . | . | .
CCOC(=O)c1c(S(=O)(=O)N2CCCC(C(=O)NCc3ccccc3OC)C2)c(C)n(C)c1C (stereo not given) | . | . | 0% | . | . | .
Cc1cccc(NC(=O)c2ccc3c(=O)n4c(nc3c2)CCCCC4)n1 | 1.3µM* | ? | 4.8µM* | . | . | 0.5µM*
CCOCC(=O)Nc1cccc(Br)c1 | 0% | 3% | -39% | 2% | 6% | 1%
COC(=O)Cn1ncn2c(cc3oc(C)cc32)c1=O | ? | ? | 15µM* | -2% | ? | 2.5µM*
COc1ccc(C(=O)NNC2=NS(=O)(=O)c3ccccc32)cc1OC | 1% | -5% | 15µM* | . | . | -2%
O=C(NNC(=O)c1ccco1)c1cccc(Br)c1 | -4% | -15% | -2% | . | . | -18%
O=C(Nc1ccc(NC(=O)c2cccs2)cc1)c1cccc(Br)c1 | . | . | -1% | . | -2% | .
SMILES | NPC1 prom act | ELG1 genotoxic | FLuc modulator | Luc counter | SMN2 splice up | Rab9 prom act
CCOC(=O)c1nn(-c2ccc(Br)cc2)cc1C(=O)c1cccc2ccccc12 | 20% | 17% | 6.7µM* | 4% | ? | ?
CCOC(=O)c1sc(=NC(=O)c2ccc(OC)c(OC)c2)n(C)c1C | 12% | 11% | -19% | -1% | -5% | 11%
O=C(/C=C/c1ccc(Cl)cc1)NCc1cccs1 | 8% | 16% | 15µM* | -1% | 4% | 12%
N/C(Cc1ccc(Cl)c(Cl)c1)=N\OC(=O)c1cccs1 | -3% | 0% | -12% | 0% | 9% | 0%
O=C(N/N=C/c1ccc(OCC(=O)N2CCCCC2)cc1)c1ccccc1O | 13% | 1% | 15µM* | 1% | 2% | 12%
Cc1cc(N/N=C2/CCCc3ccccc32)nc2ccccc12 | 29% | -5% | 7.6µM* | -2% | -4% | ?
Cc1ccc(N2C(=O)c3ccccc3NC2c2ccccc2O)cc1 (stereo not given) | 2.5µM* | ? | ? | . | . | 0.89µM*
CCN(CC)c1ccc(-n2c(O)c(C=C3N=c4ccccc4=N3)sc2=S)cc1 | 0% | 3% | -1% | -3% | 18% | 0%
COc1ccc(-n2c(/C=C/c3cccc4ccccc34)nc3ccccc3c2=O)cc1Cl | . | . | -1% | . | . | .
CC(=O)c1cccc(NC(=S)NC(=O)c2cncc(Br)c2)c1 | 2.5µM* | 10% | ? | . | . | ?
O=C(Nc1nc(-c2cccs2)cs1)c1cccc(S(=O)(=O)N2CCCCCC2)c1 | -8% | 9% | 15µM* | -1% | -68% | ?
O=C1C=C(NCc2ccc(Cl)c(Cl)c2)C2(CCCCC2)O1 | 2% | -6% | 2% | -4% | -15% | -5%
O=C(NCc1ccc(Cl)cc1)c1cc2ccccc2oc1=O | 1% | 8% | ? | . | . | 2%
CN1CCN(c2ccc(CNC(=O)c3ccco3)cc2)CC1 | -1% | 1% | 0% | . | . | 1%
O=C1C(=O)N(C2CCCC2)C(=O)N1Cc1c(F)cccc1Cl | 2% | 4% | -2% | -2% | -26% | -5%
Brc1ccc(-c2nc(-c3ccncc3)no2)o1 | ? | 18µM* | ? | -5% | ? | ?
O=C(Nc1cccc(Cl)c1)c1cc(N=Nc2ccc([N+](=O)[O-])cc2Cl)ccc1O | 2% | -16% | 12µM* | . | . | -15%
CC(=O)Nc1cccc(-c2nc3ccccc3[nH]2)c1 | 6% | 4% | ? | -29% | -34% | 23%
COc1ccc(C(=O)Cn2c(=N)n(C)c3ccccc32)cc1 | 26% | ? | 8.5µM* | . | . | ?
Cc1ccccc1NC(=O)CN(C)S(=O)(=O)c1cccc2nsnc12 | . | . | 3% | . | . | .
CCS(=O)(=O)N1CCc2cc(C(=O)Nc3cc(Cl)ccc3C)ccc21 | . | . | 3% | . | . | .
Cc1cc(C)nc(NC(=O)Nc2ccc3c(c2)OCO3)c1 | 0.71µM* | ? | ? | -2% | 2.5µM* | 0.56µM*
O=C(O)c1cccc(-n2cccc2/C=C2/NC(=O)N(c3ccc(Cl)cc3)C2=O)c1 | 3% | 2% | 27µM* | 1% | 18% | -2%
COc1ccc(CN2CCNC(=O)C2CC(=O)N(C)CCCN2CCOCC2)cc1C (stereo not given) | -2% | 3% | 0% | . | . | -3%
CCNC(=O)c1nn(-c2ccccc2C)nc1CO | . | . | -2% | . | -10% | .
O=C1c2ccccc2NC2(CCCCC2)N1c1ccc(O)cc1 | 16% | ? | ? | -4% | 8.9µM* | 19%

From PubChem
